Laboratory results published in PubChem BioAssay (NCATS).
Results filed as inconclusive are left out. Activity calls are given as the source filed them. Unless noted, calls follow the shape of the dose curve; as a rule, active = well fitted curve in the direction sought with a large enough effect; inconclusive = small, poorly fitted or top-dose-only effect, or another doubt; inactive = no such curve, though single readings can be large; an effect the other way counts as inactive or inconclusive.

Tests used:
[1] = system: Zika virus NS2B-NS3 protease (unlinked complex); experiment: Primary screen GU Rhodamine qHTS for Zika virus inhibitors: Unlinked NS2B-NS3 protease assay (AID 1347159); settings: Recombinant ZIKV NS2B-NS3 protease, Rhodamine110 substrate fluorescence; series mostly up to 107 µM; also: nearly all actives have a fitted effect of over 60% in size; also: potency is read from the fitted curve at half-maximal effect; as to activity change, negative = inhibition: % is scaled to controls: 0 for no effect and ±100 for the full control effect
Procedure, shortened: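 Noncovalent NS2B hydrophilic domain/NS3 protease complex (25 nM final) in 10 mM Tris-HCl pH 8.0, 0.01% Tween 20, preincubated 15 min with compounds (up to 114 microM), then 1.5 microM Rhodamine110 substrate. Fluorescence change over 15 min fitted to 4-parameter Hill.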

[2] = system: CAOV3; experiment: Primary qHTS to identify gynecologic anti-cancer compounds using libraries of approved drugs and bioactive compounds (AID 1345084); settings: Gynecologic cancer cell panel viability, ATPlite luminescence, 48 h; series mostly up to 57.5 µM; also: nearly all actives have a fitted effect of over 55% in size; also: potency is read from the fitted curve at half-maximal effect; as to activity change, negative = cytotoxicity: % is scaled to controls: 0 for no effect and ±100 for the full control effect
Procedure, shortened: (§1)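 Five-concentration response, 48 h; readout is ATP-driven luciferase luminescence.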

[3] = system: PA-1; experiment: as above; settings: Gynecologic cancer cell panel viability, ATPlite luminescence, 48 h; series mostly up to 57.5 µM
Procedure, shortened: as §1

[4] = target: Cytochrome P450 2D6 (Homo sapiens) (UniProt P10635); experiment: Cytochrome P450 family 2 subfamily D member 6 (CYP2D6) small molecule antagonists: luciferase biochemical (cell-free) qHTS assay (AID 1645840; active = well fitted curve in the direction sought with a large enough effect in the repeat runs; an effect the other way counts as inactive or inconclusive; also: potency is read from the fitted curve at half-maximal effect; nearly all actives have a fitted effect of over 55% in size); settings: P450-Glo CYP2D6 enzyme, luciferin luminescence, 1 h; series mostly up to 57.4 µM
Procedure, shortened: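 P450-Glo luminescent screen: recombinant CYP2D6 enzyme–proluciferin substrate mix preincubated with compound 10 min at room temperature, then NADPH regeneration added for 1 h at room temperature. Detection reagent added for 20 min; luciferin light read as relative luminescence units.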

[5] = target: Cytochrome P450 2C9 (Homo sapiens) (UniProt P11712); experiment: Cytochrome P450 family 2 subfamily C member 9 (CYP2C9) small molecule antagonists: luciferase biochemical (cell-free) qHTS assay (AID 1645842; active = well fitted curve in the direction sought with a large enough effect in the repeat runs; an effect the other way counts as inactive or inconclusive; also: nearly all actives have a fitted effect of over 55% in size; also: potency is read from the fitted curve at half-maximal effect; as to activity change, negative = inhibition: % is scaled to controls: 0 for no effect and ±100 for the full control effect); settings: P450-Glo CYP2C9 enzyme assay, luciferin luminescence; series mostly up to 57.4 µM
Procedure, shortened: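 Luminescence, after 20 min with luciferin detection reagent, reflected CYP2C9 turnover during a 1 h NADPH-driven reaction at 37C. Enzyme-substrate mix contained 0.4% bovine serum albumin and was preincubated with compound 10 min at room temperature.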

[6] = system: SKOV3; experiment: Primary qHTS to identify gynecologic anti-cancer compounds using libraries of approved drugs and bioactive compounds (AID 1345084); settings: Gynecologic cancer cell panel viability, ATPlite luminescence, 48 h; series mostly up to 57.5 µM; also: nearly all actives have a fitted effect of over 55% in size; also: potency is read from the fitted curve at half-maximal effect; as to activity change, negative = cytotoxicity: % is scaled to controls: 0 for no effect and ±100 for the full control effect
Procedure, shortened: as §1

[7] = target: Catechol O-methyltransferase (Homo sapiens) (UniProt P21964); experiment: Confirmatory Screen for Target Class Profiling of Small Molecule Inhibitors of Methyltransferases (AID 1745852); settings: MTase-Glo luminescence, SAH detection, recombinant enzyme; measured here: COMT max response; stronger effect = lower value
[8] = target: Guanidinoacetate N-methyltransferase (Homo sapiens) (UniProt Q14353); experiment: as above; settings: MTase-Glo luminescence, SAH detection, recombinant enzyme; activity change, negative = inhibition: at 57.3 µM (top of the series) unless noted; series mostly up to 57.3 µM
[9] = target: Nicotinamide N-methyltransferase (Homo sapiens) (UniProt P40261); experiment: as above; settings: MTase-Glo luminescence, SAH detection, recombinant enzyme; measured here: NNMT max response; stronger effect = lower value
[10] = target: Phenylethanolamine N-methyltransferase (Homo sapiens) (UniProt P11086); experiment: as above; settings: MTase-Glo luminescence, SAH detection, recombinant enzyme; measured here: PNMT max response; stronger effect = lower value
[11] = Confirmatory screen NINDS Rhodamine qHTS for Zika virus inhibitors (AID 1347161); settings: purified enzyme assay, Rhodamine110 substrate fluorescence, 15 min; series mostly up to 114 µM; also: nearly all actives have a fitted effect of over 60% in size; also: potency is read from the fitted curve at half-maximal effect;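 as to activity change, negative = inhibition: purified Zika NS2B-NS3 protease with linked NS2B cofactor domain and Rhodamine110 peptide substrate; plate controls were no-inhibitor control for no effect and no-enzyme control for full effect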
Procedure, shortened: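 Single-chain NS2B-NS3 protease, 25 nM, pH 8.0; compounds preincubated 15 min. Activity: Rhodamine110 release from 1.5 microM substrate over 15 min, room temperature, data fitted to 4-parameter Hill.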

[12] = Tertiary RLuc qRT-PCR qHTS assay for Zika virus inhibitors (AID 1347169); settings: infected Vero cells, reporter luminescence, 48-72 h; series mostly up to 1.74 µM; also: nearly all actives have a fitted effect of over 55% in size; also: potency is read from the fitted curve at half-maximal effect
Procedure, shortened: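 Vero, 1,000 cells/well, o/n 37 C; cpd pinned in DMSO; ZIKV-RLuc Cambodian, MOI 1-2, 48-72 h 37 C; live-cell RLuc substrate, lum read at 1-1.5 h.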

[13] = system: NIH3T3; experiment: Cytotoxic Profiling of Annotated Libraries Using Quantitative High-Throughput Screening (AID 1296008); settings: Five cell lines viability, CellTiter-Glo ATP luminescence, 48-72 h; max response: stronger effect = lower value; also: potency is read from the fitted curve at half-maximal effect; nearly all actives have a fitted effect of over 60% in size
Procedure, shortened: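 Cells exposed to compounds for 48 or 72 hr at 37 degrees Celsius. Viability read as ATP-coupled luminescence with CellTiter-Glo after 10 min at room temperature.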

[14] = P-glycoprotein substrates identified in KB-8-5-11 adenocarcinoma cell line, qHTS therapeutic library screen (AID 1346987); settings: KB-8-5-11 (P-gp overexpressing) viability, CellTiter-Glo, 72 h; series mostly up to 44.5 µM; also: potency is read from the fitted curve at half-maximal effect; nearly all actives have a fitted effect of over 65% in size
Procedure, shortened: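 Steps: plate 500 KB-8-5-11 cells/well in DMEM + 10% FCS (colchicine removed); pin compounds in dose-response; incubate 72 h, 37 degree C, 5% CO2; add CellTiter-Glo, 5 min; read luminescence.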

Cytochrome P450 2D6 (Homo sapiens), sequence (P10635 whole entry, looked up): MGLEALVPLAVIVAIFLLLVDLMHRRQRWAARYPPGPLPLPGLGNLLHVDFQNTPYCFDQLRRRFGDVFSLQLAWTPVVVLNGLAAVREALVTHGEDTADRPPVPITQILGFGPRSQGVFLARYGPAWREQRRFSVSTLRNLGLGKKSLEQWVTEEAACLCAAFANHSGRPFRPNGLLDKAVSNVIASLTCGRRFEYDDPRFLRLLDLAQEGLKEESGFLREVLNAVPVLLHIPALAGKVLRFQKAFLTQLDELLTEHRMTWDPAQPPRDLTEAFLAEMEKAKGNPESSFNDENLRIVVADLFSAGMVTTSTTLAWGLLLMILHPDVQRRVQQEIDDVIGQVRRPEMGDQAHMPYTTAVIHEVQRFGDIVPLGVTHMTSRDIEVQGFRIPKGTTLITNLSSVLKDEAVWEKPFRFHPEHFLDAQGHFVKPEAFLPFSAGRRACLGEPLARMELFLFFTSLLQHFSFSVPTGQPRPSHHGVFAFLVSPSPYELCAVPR
Nicotinamide N-methyltransferase (Homo sapiens), sequence (P40261 whole entry, looked up): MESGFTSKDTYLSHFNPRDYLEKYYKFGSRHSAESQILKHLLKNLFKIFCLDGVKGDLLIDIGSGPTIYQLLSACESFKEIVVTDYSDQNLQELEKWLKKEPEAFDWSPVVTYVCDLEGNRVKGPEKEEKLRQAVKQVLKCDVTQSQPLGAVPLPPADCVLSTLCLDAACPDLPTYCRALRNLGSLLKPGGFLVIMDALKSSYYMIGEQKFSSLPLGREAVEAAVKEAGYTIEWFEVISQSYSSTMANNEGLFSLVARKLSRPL
Catechol O-methyltransferase (Homo sapiens), sequence (P21964 whole entry, looked up): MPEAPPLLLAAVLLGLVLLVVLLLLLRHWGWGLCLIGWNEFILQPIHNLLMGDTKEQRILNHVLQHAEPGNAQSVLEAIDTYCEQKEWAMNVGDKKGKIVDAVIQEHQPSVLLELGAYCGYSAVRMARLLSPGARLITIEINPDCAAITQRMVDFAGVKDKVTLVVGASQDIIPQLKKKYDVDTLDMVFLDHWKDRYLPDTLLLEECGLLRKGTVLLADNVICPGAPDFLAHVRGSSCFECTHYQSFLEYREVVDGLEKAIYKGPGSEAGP
Cytochrome P450 2C9 (Homo sapiens), sequence (P11712 whole entry, looked up): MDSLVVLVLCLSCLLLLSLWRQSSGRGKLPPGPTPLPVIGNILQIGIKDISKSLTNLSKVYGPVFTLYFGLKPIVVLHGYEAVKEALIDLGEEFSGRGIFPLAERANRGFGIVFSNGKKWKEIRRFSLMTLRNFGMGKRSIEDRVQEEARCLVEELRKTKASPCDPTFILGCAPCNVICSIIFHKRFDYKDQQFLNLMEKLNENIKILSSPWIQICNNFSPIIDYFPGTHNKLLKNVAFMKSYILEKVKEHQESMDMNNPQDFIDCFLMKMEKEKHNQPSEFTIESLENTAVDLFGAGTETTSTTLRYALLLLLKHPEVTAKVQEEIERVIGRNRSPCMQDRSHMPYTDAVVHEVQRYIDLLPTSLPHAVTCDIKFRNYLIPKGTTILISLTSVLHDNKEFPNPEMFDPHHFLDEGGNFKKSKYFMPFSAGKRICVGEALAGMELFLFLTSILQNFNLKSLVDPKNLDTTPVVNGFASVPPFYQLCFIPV
Phenylethanolamine N-methyltransferase (Homo sapiens), sequence (P11086 whole entry, looked up, the tested form may be a part): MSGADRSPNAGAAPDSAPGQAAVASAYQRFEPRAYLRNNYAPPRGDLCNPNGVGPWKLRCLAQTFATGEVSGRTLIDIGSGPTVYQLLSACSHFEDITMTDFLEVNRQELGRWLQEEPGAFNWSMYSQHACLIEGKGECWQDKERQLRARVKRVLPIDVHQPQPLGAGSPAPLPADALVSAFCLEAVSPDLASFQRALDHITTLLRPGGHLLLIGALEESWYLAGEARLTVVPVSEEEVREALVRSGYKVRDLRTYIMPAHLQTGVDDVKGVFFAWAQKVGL

CC1(C)SC2C(NC(=O)[C@H](NC(=O)N3CCNC3=O)c3ccccc3)C(=O)N2C1C(=O)O (some centres not stated)
Potency [1]: inactive
Potency [2]: inactive
Potency [3]: inactive

CCCCOc1ccc(-c2cncc(C(=O)NCc3cccnc3N3CCOCC3)c2)cc1Cl
Potency [1]: inactive
Potency [4]: 12 µM (active)
Potency [5]: 3.01 µM (active)
Potency [2]: inactive
Potency [3]: inactive
Potency [6]: inactive

CN(C)CCCNc1nc(CN2CCN(C(c3ccc(Cl)cc3)c3ccc(Cl)cc3)CC2)nc2ccccc12
Potency [1]: inactive
Potency [5]: inactive
activity [7]: 2.87%
activity change, negative = inhibition [8]: 0%
activity [9]: -46.9%
activity [10]: -0.0137%
Potency [2]: inactive
Potency [3]: inactive

CN(CC(=O)N(Cc1ccc(C2CCCCC2)cc1)c1ccc(C(=O)O)cc1)S(=O)(=O)c1c(F)c(F)c(F)c(F)c1F
Potency [1]: 2.51 µM (active)
Potency [11]: 2.78 µM (active)
Potency [12]: 7.39 µM (active)
Potency [5]: 16.9 µM (active)
Potency [13]: 6.51 µM (active)
Potency [2]: 25.1 µM (active)
Potency [6]: 31.6 µM (active)

O=C(c1ccc(F)c(F)c1Nc1ccc(I)cc1F)N1CC(O)([C@@H]2CCCCN2)C1
Potency [14]: 20.6 µM (active)
Potency [3]: inactive

COc1ccc(C(=O)N(CCC(C)C)Cc2nc(C)c(C)n2Cc2ccccc2C)c(OC)c1
Potency [4]: 0.952 µM (active)
activity [7]: -8.43%
activity change, negative = inhibition [8]: -6.57%
activity [9]: -68.8%
activity [10]: -7.99%
Potency [2]: inactive
Potency [3]: inactive
Potency [6]: inactive

CN([C@H]1c2cc(OCCCC(F)(F)F)ccc2OC(C)(C)[C@@H]1O)S(C)(=O)=O
Potency [1]: inactive
Potency [2]: inactive
Potency [3]: inactive

Cc1ccn(-c2cc(Cl)ccc2[C@@H](Oc2cc(-c3ccc(C[C@H](N)C(=O)O)cc3)nc(N)n2)C(F)(F)F)n1
Potency [1]: inactive
Potency [11]: 24.8 µM (active)
Potency [12]: 20.8 µM (active)
activity [7]: -0.316%
activity change, negative = inhibition [8]: 0%
activity [9]: -31.2%
activity [10]: -1.43%
Potency [2]: inactive
Potency [3]: inactive
Potency [6]: inactive

CC(C)n1cnc2c(Nc3cccc(Cl)c3)nc(NCCO)nc21
Potency [14]: 14.6 µM (active)
Potency [1]: inactive
Potency [4]: 16.9 µM (active)
Potency [5]: 9.52 µM (active)
Potency [2]: inactive
Potency [3]: inactive

CN[C@@H]1[C@@H](O)[C@@H](O[C@@H]2[C@@H](O)[C@H](O[C@H]3O[C@@H]([C@@H](C)NC)CC[C@H]3N)[C@@H](N)C[C@H]2N)OC[C@]1(C)O
Potency [2]: inactive
Potency [3]: inactive
Potency [6]: inactive

CS(=O)(=O)c1ccc(-c2cn3ccccc3n2)cc1
Potency [11]: inactive
Potency [12]: inactive
Potency [4]: 5.49 µM (active)
Potency [2]: 10 µM (active)
Potency [3]: 17.8 µM (active)
Potency [6]: 8.91 µM (active)

CC(CCC1(O)OC2CC3C4CC=C5CC(O[C@@H]6O[C@H](CO)[C@@H](O[C@@H]7O[C@H](CO)[C@@H](O)[C@H](O)[C@H]7O)[C@H](O)[C@H]6O[C@@H]6O[C@@H](C)[C@H](O)[C@@H](O)[C@H]6O)CCC5(C)C4CCC3(C)C2C1C)CO[C@@H]1O[C@H](CO)[C@@H](O)[C@H](O)[C@H]1O (some centres not stated)
Potency [1]: inactive
activity change, negative = cytotoxicity [2]: -3.93% [at 11.6 µM] (inactive)
activity change, negative = cytotoxicity [3]: 4.42% [at 11.6 µM] (inactive)
activity change, negative = cytotoxicity [6]: -2.2% [at 11.6 µM] (inactive)

CC1(CO)CCCC2(C)C1C(OC(=O)c1ccccc1)C=C1C(=O)OCC12O (configuration not stated)
Potency [13]: 12.8 µM (active)
